Measurements as given in PubChem BioAssay (NCI).
“And” between values parts separate entries of the source, which are not always exact repeats. Equal entries are not always repeated. About 83,000 compounds went through this panel and 20% of them were active in at least one assay; those are over-represented in the sample as a whole.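 Testing used 96-well plates and a 48-hour single-concentration exposure. Example: -40 means 40% of the starting cells died.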 A number with no mark means an inactive call. The source made the active and inactive calls. Rule for the calls: active = growth percent below 10; inactive = the rest.

System: MDA-MB-468 breast
Test: NCI-60 one-dose screen, 48 h (100 = growth as untreated, 0 = no growth, -100 = all killed)
Conditions: 10 µM unless noted

## N#CC1C(=O)c2ccccc2C1c1ccccc1 (centres undefined)
  growth: 94.3% and 119%

## COc1cc(C(=O)c2c(-c3ccccc3)oc3c(OC)cccc23)cc(OC)c1OC
  growth: 18.4%

## COc1ccc(OC)c(/C=C/[C@H]2O[C@@H](C)[C@H](O)[C@@H]2O)c1
  growth: 114%

## O=S(=O)(NCCNc1nccc(-c2c(-c3ccc(F)c(O)c3)nc3occn23)n1)c1ccc(Cl)cc1
  growth: 95.6%

## NC(=O)c1cc(I)ccc1NC(=O)COc1ccccc1
  growth: 30.3%

## Nc1cc(O)cc(O)c1
  growth: 107%

## COc1ccc(/C=N/NC(=O)c2cnn(CC(O)Cc3ccccc3)c2N)cc1OC1CCCC1 (centres undefined)
  growth: 93.4%

## Cc1cc(=O)oc2c1ccc1oc(C(=O)c3ccccc3)c(C)c12
  growth: 76.1%

## CC1(C)CC[C@]23CC[C@]4(C)[C@H](CC[C@@H]5[C@@]6(C)C/C(=C/c7ccncc7)C(=O)C(C)(C)[C@@H]6CC[C@]54C)[C@H]2[C@H]1OC3
  growth: 91.1%

## COc1cccc(-c2cc3c(O)cc(C#N)cc3[nH]2)c1
  growth: 102%

## CCOC(=O)c1c(C)oc2ncnc(Nc3ccc(NC(=O)Nc4cccc(Cl)c4)cc3)c12
  growth: 49.7%

## O=C1Nc2ccccc2Oc2ccc(S(=O)(=O)CC3CO3)cc21 (centres undefined)
  growth: -5.7% (active)

## CSc1ccc2c(c1)C(N1CCN(C)CC1)Cc1ccccc1S2 (centres undefined)
  growth: -66.4% (active)

## CN1CCN(Cc2ccc(NC(=O)c3cnc(F)c(C#Cc4cnc(N)c5ncccc45)c3)cc2C(F)(F)F)CC1
  growth: -5.56% (active)
